This is a sample that favours compounds with a hit; in the whole collection about 3.3% have one here.
AmpC inh no detg: qHTS Inhibitors of AmpC Beta-Lactamase (assay without detergent); Potency, µM (highest dose often 57.1 µM), usual class: inhibitors; P00811; AmpC nitrocefin hydrolysis, absorbance 480 nm, 0.0001% Triton; 0.52% of 330,000 active; AID 485341, 2010; also: nearly all actives have a fitted effect of over 20% in size
Target sequence (P00811 whole entry, looked up): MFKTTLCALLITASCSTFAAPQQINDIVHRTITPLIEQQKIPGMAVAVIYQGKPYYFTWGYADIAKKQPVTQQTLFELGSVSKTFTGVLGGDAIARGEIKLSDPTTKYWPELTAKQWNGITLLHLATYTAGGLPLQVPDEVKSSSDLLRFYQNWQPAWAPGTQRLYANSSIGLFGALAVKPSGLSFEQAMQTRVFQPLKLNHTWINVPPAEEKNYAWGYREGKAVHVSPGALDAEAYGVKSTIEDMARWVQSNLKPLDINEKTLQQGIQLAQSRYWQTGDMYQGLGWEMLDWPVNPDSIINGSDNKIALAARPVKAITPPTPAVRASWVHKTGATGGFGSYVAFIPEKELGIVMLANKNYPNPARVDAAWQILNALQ
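AmpC (5.3 nM in the dispensed reagent) in 20 mM phosphate pH 7.0 with 0.01% (detergent screen) or 0.0001% Triton X-100 was preincubated with compounds for 15 min at room temperature. Nitrocefin was then added from an 800 uM solution, and hydrolysis was followed at 480 nm.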
Sm TGR block: qHTS Assay for the Inhibitors of Schistosoma Mansoni Peroxiredoxins | Potency, µM (top dose mostly 114 µM), actives largely listed as inhibitors | 3% of 360,000 active | Schistosoma mansoni thioredoxin glutathione reductase (TGR), Q962Y6 | purified TGR, DTNB reduction, TNB absorbance 405 nm; also: nearly all actives have a fitted effect of over 60% in size
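First, TGR (20 nM dispensed) and NADPH were mixed with compound. Second, a 15 min room-temperature incubation followed. Third, further NADPH and then DTNB were added to start the reaction. Finally, TNB absorbance was monitored kinetically.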
AmpC inh detg: qHTS Inhibitors of AmpC Beta-Lactamase (assay with detergent); AmpC hydrolysis of nitrocefin, absorbance 480 nm, 0.01% Triton; 0.041% of 370,000 active; Potency, µM (top dose mostly 114 µM), most hits filed as inhibitors; P00811; also: nearly all actives have a fitted effect of over 25% in size
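AmpC (5.3 nM in the dispensed reagent) in 20 mM phosphate pH 7.0 with 0.01% (detergent screen) or 0.0001% Triton X-100 was preincubated with compounds for 15 min at room temperature. Nitrocefin was then added from an 800 uM solution, and hydrolysis was followed at 480 nm.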
Hits are given with their value. Calls follow the shape of the dose curve; as a rule, active = well fitted curve in the direction sought with a large enough effect; inconclusive = small, poorly fitted or top-dose-only effect, or another doubt; inactive = no such curve, though single readings can be large; an effect the other way counts as inactive or inconclusive.

Screening O=C(Cn1c(=O)oc2cc(S(=O)(=O)N3CCCCC3)ccc21)Nc1cccc(Cl)c1 returned Sm TGR block inactive and AmpC inh detg inactive.
`Cc1ccc(NC(=O)CCl)cc1S(=O)(=O)N1CCCCCC1` gave AmpC inh no detg inactive, Sm TGR block 7.9µM and AmpC inh detg inconclusive.
For CCOc1ccc(/C=N/NC(=O)c2c(C)n(C)c3ccc(OC)cc23)cc1 the results were AmpC inh no detg 31.6µM, Sm TGR block inactive and AmpC inh detg inactive.
For COC(=O)c1ccccc1NC(=O)NCc1ccccc1 the results were AmpC inh no detg inactive, Sm TGR block inactive and AmpC inh detg inactive.
For COC(=O)C(C)Oc1ccc2c(c1)O/C(=C\c1ccco1)C2=O (configuration not stated) the results were AmpC inh no detg inactive, Sm TGR block 20µM and AmpC inh detg inactive.
Cc1ccc(-c2ccc(CCC(=O)O)n2NC(=O)c2ccc([N+](=O)[O-])cc2)cc1 was read as AmpC inh no detg inactive, Sm TGR block inconclusive and AmpC inh detg inactive.
For CCCCN(CC)CCNC(=O)c1cc2c(=O)[nH]c3ccc(C)cc3c2s1 the results were AmpC inh no detg inactive, Sm TGR block inactive and AmpC inh detg inactive.
`CC(O)Cn1nc([N+](=O)[O-])nc1N` (configuration not stated) gave AmpC inh no detg inactive, Sm TGR block inactive and AmpC inh detg inactive.
`Cc1ccc(S(=O)(=O)Nc2ccc(NC(=O)/C=C/C(=O)O)cc2)cc1` gave AmpC inh no detg inactive, Sm TGR block 50.1µM and AmpC inh detg inactive.
`NC(=O)C1(C(N)=O)OC1c1ccccc1` (configuration not stated) gave AmpC inh no detg inactive, Sm TGR block inactive and AmpC inh detg inactive.
COC(=O)c1ccc(CC(=O)c2c(C)cc(O)cc2O)o1 was read as AmpC inh no detg inactive, Sm TGR block 22.4µM and AmpC inh detg inconclusive.
NC(=O)CC1C(=O)N(c2ccccc2)C(=S)N1NC(=O)c1ccccc1 (configuration not stated) was read as AmpC inh no detg inactive, Sm TGR block inactive and AmpC inh detg inactive.
`Cc1c(C(=O)N2CCc3ccccc3C2)oc2ccccc12` gave AmpC inh no detg inactive, Sm TGR block inactive and AmpC inh detg inactive.
Screening Cc1ccnc(Sc2ncccc2[N+](=O)[O-])n1 returned AmpC inh no detg inactive, Sm TGR block inactive and AmpC inh detg inactive.
`Cc1cc2oc(=O)cc(CN3CCCCC3C)c2cc1Cl` (configuration not stated) gave AmpC inh no detg inactive, Sm TGR block inactive and AmpC inh detg inactive.
O=C(CSc1n[nH]c(=O)[nH]c1=O)c1cccc([N+](=O)[O-])c1 was read as AmpC inh no detg inactive, Sm TGR block inactive and AmpC inh detg inactive.
For COc1ccc(/C(O)=C2\C(=O)C(=O)N(CCN3CCOCC3)C2c2ccccc2OC)cc1 (configuration not stated) the results were AmpC inh no detg inactive, Sm TGR block inactive and AmpC inh detg inactive.
`CCOc1ccc(C2C(C(=O)c3ccc(C)o3)=C(O)C(=O)N2CCN2CCOCC2)cc1OC` (configuration not stated) gave AmpC inh no detg inactive, Sm TGR block 50.1µM and AmpC inh detg inactive.
For C/C(CC(=O)Nc1ccc(Cl)c(C(F)(F)F)c1)=N\NC(=O)c1cc2ccccc2cc1O the results were AmpC inh no detg 10µM, Sm TGR block inactive and AmpC inh detg inactive.
`C[C@@H](C(=O)NCc1ccccc1)[C@@H]1C[C@@]1(C)[C@@H](NC(=O)OCc1ccccc1)c1ccccc1` gave AmpC inh no detg inactive, Sm TGR block inactive and AmpC inh detg inactive.
Screening COc1ccc(CCNC(=S)N2CCC(Cc3ccccc3)CC2)cc1OC returned AmpC inh no detg inactive, Sm TGR block inactive and AmpC inh detg inactive.
Cc1ccc(CNS(=O)(=O)c2ccc(-n3cnnn3)c(C)c2)cc1 was read as AmpC inh no detg inactive, Sm TGR block inactive and AmpC inh detg inactive.
`COc1ccc(C2C(C(=O)/C=C/c3ccco3)=C(O)C(=O)N2CCN2CCOCC2)cc1OC` (configuration not stated) gave AmpC inh no detg inactive, Sm TGR block 11.2µM and AmpC inh detg inactive.
Screening NCc1c(O)ccc2ccccc12 returned AmpC inh no detg inactive, Sm TGR block 12.6µM and AmpC inh detg inactive.
`OCc1cn(-c2ccccc2)nc1-c1ccco1` gave AmpC inh no detg inactive, Sm TGR block inactive and AmpC inh detg inconclusive.
For COc1ccc(C2=NO[C@@H]3C(=O)N(c4ccc(C)cc4C)C(=O)[C@H]23)cc1OC the results were AmpC inh no detg inactive, Sm TGR block 11µM and AmpC inh detg inconclusive.
Screening O=C(c1ccc(S(=O)(=O)Nc2cccc(C(F)(F)F)c2)cc1)N1CCN(c2ccccc2O)CC1 returned AmpC inh no detg inactive, Sm TGR block inactive and AmpC inh detg inactive.
Screening CCc1ccc(NC(=O)c2cc(C(C)=O)n3ccccc23)cc1 returned Sm TGR block inactive and AmpC inh detg inactive.
O=C(CN1CCOCC1)Nc1ccc(Br)cc1C(=O)c1ccccc1 was read as AmpC inh no detg inactive, Sm TGR block inactive and AmpC inh detg inactive.
`O=C(O)C1=C[C@@H](c2ccc3c(c2)OCO3)C[C@@H](OCCCCO)O1` gave AmpC inh no detg inactive, Sm TGR block 45µM and AmpC inh detg inactive.
`Cc1ccc(NC(=O)CNC(=O)Cn2cnc3sc(C)c(C)c3c2=O)cc1F` gave AmpC inh no detg inactive, Sm TGR block inactive and AmpC inh detg inactive.
Screening O=C1CCCN2N=C(SCC(=O)Nc3ccc(F)cc3F)SC2=N1 returned AmpC inh no detg inactive, Sm TGR block inactive and AmpC inh detg inactive.
`Cc1c(NC(=O)COc2ncnc3ccccc23)c(=O)n(-c2ccccc2)n1C` gave AmpC inh no detg inactive, Sm TGR block 35µM and AmpC inh detg inactive.
For O=C(c1ccc(S(=O)(=O)Cc2ccccc2Cl)c([N+](=O)[O-])c1)N1CCN(c2ccccn2)CC1 the results were AmpC inh no detg inactive, Sm TGR block 7.94µM and AmpC inh detg inactive.
Screening COc1ccc(/C=C(/C(=O)N2CCCCC2C(=O)O)c2ccc(OC)c(OC)c2)cc1 (configuration not stated) returned AmpC inh no detg inactive.
CSCC(=O)Nc1nc(-c2ccc3c(c2)OCCO3)cs1 was read as AmpC inh no detg inactive, Sm TGR block inactive and AmpC inh detg inactive.
Screening C=CCOc1ccccc1/C=N/NC(=O)c1ccc(Cl)cc1Cl returned AmpC inh no detg 25µM, Sm TGR block inactive and AmpC inh detg inactive.
Screening Cc1ccc(Cl)c(NC(=O)COC(=O)c2nn(-c3ccccc3)cc2O)c1Cl returned AmpC inh no detg inactive.
CCCc1cnc(N2CCN(S(=O)(=O)c3cccs3)CC2)nc1 was read as AmpC inh no detg inactive, Sm TGR block inactive and AmpC inh detg inactive.
For CCOP(=O)(OCC)C(NC(=O)Cc1ccccc1)C(Cl)(Cl)Cl (configuration not stated) the results were AmpC inh no detg inactive, Sm TGR block inactive and AmpC inh detg inactive.
`O=C(O)CCc1ccc(-c2ccc(F)cc2)n1Cc1ccco1` gave AmpC inh no detg inactive, Sm TGR block 50µM and AmpC inh detg inconclusive.
Screening Cc1cccc(Oc2ccccc2NC(=O)C2=COCCO2)c1 returned AmpC inh no detg inactive, Sm TGR block inactive and AmpC inh detg inactive.
Screening Cc1ccc(C)c(Oc2ncnc(N)c2[N+](=O)[O-])c1 returned AmpC inh no detg inactive, Sm TGR block inactive and AmpC inh detg inactive.
O=C(NC(=S)Nc1ccc(S(=O)(=O)Nc2nccs2)cc1)c1cccnc1 was read as AmpC inh no detg inactive, Sm TGR block 12.6µM and AmpC inh detg inactive.

Assay outcomes: PubChem, National Center for Advancing Translational Sciences (NCATS)
